Reference: PubChem BioAssay (Tox21)
Values joined by “and” are separate entries in the source; they are usually repeats but may differ in a detail not shown here. Equal entries are not always repeated. Results filed as inconclusive are left out. A call without a number means that no potency is given here. Some compounds were tested as several samples or in several runs, with calls that do not always agree. Active and inactive are the calls of the source. Unless noted, calls follow the shape of the dose curve; as a rule, active = well fitted curve in the direction sought with a large enough effect in the repeat runs; inconclusive = weak or mixed curves; inactive = no such curve, though single readings can be large; an effect the other way counts as inactive or inconclusive.

How the values were obtained:
[1] = target: Thyrotropin-releasing hormone receptor (Homo sapiens) (UniProt P34981); assay: qHTS assay to identify small molecule agonists of the thyrotropin-releasing hormone receptor (TRHR) signaling pathway (AID 1346891; calls by dose curve;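 also: HEK293 cells expressing TRHR with calcium dye readout; series mostly up to about 58 µM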)
Sequence of Thyrotropin-releasing hormone receptor (Homo sapiens) (P34981 whole entry, looked up): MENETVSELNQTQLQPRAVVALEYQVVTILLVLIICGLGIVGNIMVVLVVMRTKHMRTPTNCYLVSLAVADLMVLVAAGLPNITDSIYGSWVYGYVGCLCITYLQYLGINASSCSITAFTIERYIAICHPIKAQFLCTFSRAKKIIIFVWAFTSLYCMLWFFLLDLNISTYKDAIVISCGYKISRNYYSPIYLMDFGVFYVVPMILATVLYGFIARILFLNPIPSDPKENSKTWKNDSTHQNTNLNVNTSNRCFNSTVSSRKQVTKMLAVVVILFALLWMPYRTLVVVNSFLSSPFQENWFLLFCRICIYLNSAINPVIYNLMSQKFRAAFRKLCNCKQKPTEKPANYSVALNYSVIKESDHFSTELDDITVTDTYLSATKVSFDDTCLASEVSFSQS
Summary of the method: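 Overnight-plated (18 h, 37 °C, 5% CO2) TRHR-Hek293 cells; 2 h calcium dye at 37 °C; compound in DMSO; 3-min kinetic fluorescence read.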

[2] = Human pregnane X receptor (PXR) small molecule agonists, qHTS cell viability counter screen (AID 1346977); also: nearly all actives have a fitted effect of over 50% in size; also: potency is read from the fitted curve at half-maximal effect
Summary of the method: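 After a 5hr pre-incubation, PXR-Luc HepG2 cells received compounds plus positive control in DMSO and were kept 24hr at 37C. Cell viability was quantified by fluorescence from CellTiter-Fluor added for the final hour.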

[3] = Caspase-3/7 induction in HepG2 cells by small molecules, qHTS assay (AID 1346978); also: nearly all actives have a fitted effect of over 15% in size
Summary of the method: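 Wild-type HepG2 cells, 2,000/well, settled 5 hr at 37 C and 5% CO2, then compound-treated for 17 hr; caspase-3/7 activity read by luminescent Caspase-Glo 3/7 after 30 min at room temperature.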

[4] = Caspase-3/7 induction in CHO-K1 cells by small molecules, qHTS cell viability counter screen (AID 1346979); also: nearly all actives have a fitted effect of over 35% in size; also: potency is read from the fitted curve at half-maximal effect
Summary of the method: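 Multiplexed with Caspase-Glo 3/7 in CHO-K1 cells, this counter screen added CellTiter-Fluor after 16hr of compound exposure and recorded fluorescence 1hr later.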

[5] = Caspase-3/7 induction in CHO-K1 cells by small molecules, qHTS assay (AID 1346980); also: nearly all actives have a fitted effect of over 15% in size
Summary of the method: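 Wild-type CHO-K1 cells exposed to compounds for 17hr at 37 C, 5% CO2. Caspase-3/7 activity then measured by Caspase-Glo 3/7 luminescence after 30min at room temperature.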

[6] = Caspase-3/7 induction in HepG2 cells by small molecules, qHTS cell viability counter screen (AID 1346981); also: nearly all actives have a fitted effect of over 30% in size; also: potency is read from the fitted curve at half-maximal effect
Summary of the method: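 CellTiter-Fluor fluorescence measured viability in the same wells used for Caspase-Glo 3/7. HepG2 (wild type) at 2,000 cells/well were pre-incubated 5 hr, dosed, and given reagent at 16 hr, with 1 hr further at 37C.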

[7] = target: Nuclear receptor subfamily 1 group I member 2 (Homo sapiens) (UniProt O75469); assay: Human pregnane X receptor (PXR) small molecule agonists, qHTS assay (AID 1346982); also: nearly all actives have a fitted effect of over 35% in size; also: potency is read from the fitted curve at half-maximal effect
Sequence of Nuclear receptor subfamily 1 group I member 2 (Homo sapiens) (O75469 whole entry, looked up): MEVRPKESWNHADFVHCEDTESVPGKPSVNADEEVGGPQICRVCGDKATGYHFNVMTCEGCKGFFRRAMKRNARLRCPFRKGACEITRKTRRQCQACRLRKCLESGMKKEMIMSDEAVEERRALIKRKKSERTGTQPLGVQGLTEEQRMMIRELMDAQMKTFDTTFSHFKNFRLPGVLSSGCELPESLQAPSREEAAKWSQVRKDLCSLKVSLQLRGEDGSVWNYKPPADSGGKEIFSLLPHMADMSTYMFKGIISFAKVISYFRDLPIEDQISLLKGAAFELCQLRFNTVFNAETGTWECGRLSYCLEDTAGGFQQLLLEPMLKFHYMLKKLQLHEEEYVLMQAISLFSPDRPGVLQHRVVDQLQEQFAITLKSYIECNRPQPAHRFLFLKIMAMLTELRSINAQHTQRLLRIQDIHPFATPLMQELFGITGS
Summary of the method: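 Agonist mode: luminescence from ONE-Glo after 24 h compound exposure at 37C in HepG2 cells carrying hPXR-responsive CYP3A4 luciferase, plated in charcoal-stripped serum medium 5 h beforehand.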

Row | SMILES | Potency [1] | Potency [2] | Potency [3] | Potency [4] | Potency [5] | Potency [6] | Potency [7]
1 | CCOP(=S)(OCC)O/N=C(\C#N)c1ccccc1 | inactive | inactive | inactive | inactive | inactive | inactive | 30.6 µM (active)
2 | COP(=S)(OC)Oc1cc(Cl)c(Cl)cc1Cl | inactive | inactive | inactive | inactive | inactive | inactive | 30.4 µM (active) and inactive
3 | CCC(C)c1ccc(O)cc1 (stereo unspecified) | inactive | inactive | inactive | inactive | inactive | inactive | inactive
4 | C=C(C)C(=O)OCC1CO1 (stereo unspecified) | inactive | inactive | inactive | inactive | inactive | inactive | inactive
5 | CCCCC(CC)COC(=O)c1ccc(C(=O)OCC(CC)CCCC)c(C(=O)OCC(CC)CCCC)c1 (stereo unspecified) | inactive | inactive | inactive | inactive | inactive | inactive | inactive
6 | CCCCN(CCCC)N=O | inactive | inactive | inactive | inactive | inactive | inactive | inactive
7 | Cc1cc(Cl)ccc1OCCCC(=O)O | inactive | inactive | inactive | inactive | inactive | inactive | inactive
8 | COc1ccc(C=O)cc1 | inactive | inactive | inactive | inactive | inactive | inactive | inactive
9 | c1ccc(NNc2ccccc2)cc1 | inactive | inactive | inactive | inactive | inactive | inactive | inactive and 48.6 µM (active)
10 | Nc1c(Cl)cc([N+](=O)[O-])cc1Cl | inactive | inactive | inactive | inactive | inactive | inactive | 27.5 µM (active)
11 | O=P(Oc1ccccc1)(Oc1ccccc1)Oc1ccccc1 | inactive | inactive | inactive | 68.2 µM (active) | inactive | inactive | 30.5 µM (active) and 27.3 µM (active)
12 | CC(C)(OOC(C)(C)c1ccccc1)c1ccccc1 | inactive | inactive | inactive | inactive | inactive | inactive | inactive
13 | C=CCN(CC=C)C(=O)C(Cl)Cl | inactive | inactive | inactive | inactive | inactive | inactive | inactive
14 | Cc1cccc(N)c1N | inactive | inactive | inactive | inactive | inactive | inactive | 26.4 µM (active) and 54.5 µM (active)
15 | ClC1C(Cl)C(Cl)C(Cl)C(Cl)C1Cl (stereo unspecified) | inactive | inactive | inactive | inactive | inactive | inactive | –
16 | NC(=S)Nc1ccccc1 | inactive | inactive | inactive | inactive | inactive | inactive | inactive
17 | N#CC(Br)Br | inactive | inactive | inactive | inactive | inactive | inactive | inactive
18 | O=[N+]([O-])c1ccc(O)c([N+](=O)[O-])c1 | inactive | 24.4 µM (active) and 54.5 µM (active) | inactive | 48.8 µM (active) and 54.5 µM (active) | inactive | 54.7 µM (active) and 61.1 µM (active) | inactive
19 | O=P(O)(O)CCCl | inactive | inactive | inactive | inactive | inactive | inactive | inactive
20 | COP(=O)(OC)OC | inactive | 44.7 µM (active) and inactive | inactive | 30.9 µM (active) and inactive | inactive | inactive | 61.6 µM (active) and inactive
21 | COC(=O)c1sccc1S(=O)(=O)NC(=O)Nc1nc(C)nc(OC)n1 | inactive | inactive | inactive | inactive | inactive | inactive | inactive
22 | Clc1nc(Cl)nc(Cl)n1 | inactive | inactive | inactive | inactive | inactive | inactive | inactive
23 | CCCCC(CC)COC(=O)Cl (stereo unspecified) | inactive | inactive | inactive | inactive | inactive | inactive | inactive
24 | O=S(=O)(Oc1ccc(Cl)cc1)c1ccc(Cl)cc1 | inactive | inactive | inactive | inactive | inactive | inactive | 55.2 µM (active) and 30.6 µM (active)
25 | CCC(C)(c1ccc(O)cc1)c1ccc(O)cc1 | inactive | inactive | inactive | 61.1 µM (active) | inactive | inactive | 12.2 µM (active) and 5.45 µM (active)
26 | Cc1cc(C)cc(C)c1 | inactive | inactive | inactive | inactive | inactive | inactive | inactive
